Data: PubChem BioAssay AID504773 (Broad Institute, 2011)
Results with a measured potency or affinity are listed apart.

Each compound was assayed against Golgi-associated PDZ and coiled-coil motif-containing protein (Homo sapiens) (UniProt Q9HD26) (assay: potency against CAL PDZ-peptide interaction – biochemical, fluorescence polarization, Cerulean-tagged CAL PDZ, cherry-picks, dose response (AID 504773;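 also: 0% = DMSO neutral wells and -100% = excess unlabeled competitor peptide wells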)). Conditions: CAL PDZ-peptide binding, 1 h; series mostly up to 50 µM; activity change, negative = inhibition: at the top concentration;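 active = polarization signal falls with dose and the fitted half-maximal concentration is at or below ten times the sample's top valid dose; inconclusive = flat curve at 30 to 70% inhibition, or poor fit; inactive = signal rises, flat within 30%, or potency beyond limit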.

Activity change, negative = inhibition, inactive:
CCc1nnc(NS(=O)(=O)c2ccc(NC(=O)CCC(=O)O)cc2)s1 -39.5%
COCC(=O)Nc1ccc2nc3n(c(=O)c2c1)CCCCC3 -29.6%
O=C(O)CCCC(=O)N1N=C(c2ccccc2)CC1c1ccc2c(c1)OCO2 (stereo not drawn) -37.2%
CCNS(=O)(=O)c1ccc(CCC(=O)N2CCCC2)cc1 5.15%
COCCCNC(=O)c1c[nH]c2ccc(S(=O)(=O)N3CCC(C)CC3)cc2c1=O 32%
O=C(Oc1c(CN2CCOCC2)cc(Cl)c2cccnc12)c1ccc(F)cc1 -18%
O=C(NCCc1ccccc1)C1CCC(=O)N(CCCN2CCCC2=O)C1 (stereo not drawn) 22.9%
Cc1[nH]c2ccccc2c1C(=O)CSc1nc2ncc(Cl)cc2[nH]1 27.6%
O=C(NCc1ccccn1)Nc1ccc(F)c(Cl)c1 -8.08%
C=CCNC(=O)CC1Nc2c3ccccc3nc(=S)n2C1=O (stereo not drawn) 12.5%
O=C(NC(Cc1c[nH]c2ccccc12)C(=O)O)/C(=C/c1ccc(F)cc1)NC(=O)c1ccccc1 (stereo not drawn) 8.53%
CCOC(=O)CCC(=O)Nc1ccc(S(=O)(=O)N2CCC(C)CC2)cc1 10.4%
CSc1cccc(NC(=O)N2CCCC(CNS(=O)(=O)Cc3ccccc3)C2)c1 (stereo not drawn) -4.47%
CCN(CCCn1c(=S)[nH]c2ccc(N3CCOCC3)cc2c1=O)c1ccccc1 8.28%
CC(C)OC(=O)C1CC(C)(O)C(=O)C(C(=O)OC(C)C)C1c1ccc([N+](=O)[O-])cc1 (stereo not drawn) -42%
CC(CN1CCCC1)OC(=O)C(c1ccccc1)c1ccccc1 (stereo not drawn) -30.8%
CCOc1ccc(C(=O)NCC(=O)N2CCC(C)CC2)cc1OCC 13.5%
CCOC(=O)c1c(CN2CCOCC2)oc2ccc(OC(C)=O)cc12 5.04%
